From PubChem BioAssay
A selection: hits, their analogues and other compounds. The true share with any hit is near 2.5%.
KOR antag MB: blocks the human kappa opioid receptor, Maybridge compounds; P41145; OPRK1 cells, antagonist mode, fluorescence readout; inhibition, % at 9 µM; 0.4% of 16,000 active; in the data active means inhibition above about 50%
Target sequence (P41145 whole entry, looked up): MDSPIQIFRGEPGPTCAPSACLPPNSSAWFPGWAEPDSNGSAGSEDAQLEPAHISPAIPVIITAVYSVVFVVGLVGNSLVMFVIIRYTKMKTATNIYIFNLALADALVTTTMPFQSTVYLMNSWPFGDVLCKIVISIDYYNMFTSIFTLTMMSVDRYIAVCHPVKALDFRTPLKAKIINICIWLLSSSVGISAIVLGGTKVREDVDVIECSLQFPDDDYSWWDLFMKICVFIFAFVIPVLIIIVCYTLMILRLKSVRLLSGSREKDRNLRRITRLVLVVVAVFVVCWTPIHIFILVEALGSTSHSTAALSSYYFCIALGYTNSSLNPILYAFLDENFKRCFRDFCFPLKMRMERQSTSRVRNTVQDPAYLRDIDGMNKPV
rat GALR2 agon: activates the rat galanin receptor 2; cell-based GALR2 agonist screen; activation, % at 10 µM; 0.5% of 16,000 active; O08726; in the data active means activation above about 15%
TLR4 MyD88 blk: inhibitors of human TLR4-MyD88 binding; Cell-based TLR4-MyD88 binding inhibition assay; 0.06% of 16,000 active; inhibition, % at 10 µM; in the data active means inhibition above about 45%
S1P1 ag: activates the human S1P1 receptor; activation, % at 4.5 µM; 1.5% of 16,000 active; P21453; S1P1 agonist cell-based reporter assay; in the data active means activation above about 80%
Of the large screens only hits and unclear results are named; the others gave an inactive call.

COc1cc(/C=N/NC(=O)CSCc2c(Cl)cccc2Cl)cc(OC)c1OC	none
N#Cc1ccc(N2CCN(S(=O)(=O)c3ccccc3)CC2)nc1	none
CCOC(=O)c1c(NC(=O)c2ccc3ncccc3c2)sc(C)c1C	rat GALR2 agon 42 (no result: TLR4 MyD88 blk)
CC(C)Nc1c(-c2ccccc2)oc2ccc(C(=O)O)cc2c1=O	rat GALR2 agon 28.3
N#CC(C#N)=NNc1ccc(Cl)c(Cl)c1C#N	none
Cc1cc(N/N=C/c2cccc(Cl)c2)nc2n[nH]c(N)c12	none
c1ccc(-c2cc3ncnc(NCc4ccc5c(c4)OCO5)c3s2)cc1	KOR antag MB 61.0
CCOC(=O)NC(=S)Nc1ccc(C(C)(C)C)cc1	none
Cc1cc(C(=O)O/N=C(\N)COc2ccc([N+](=O)[O-])cc2)no1	none
N#C/C(=C\Nc1ccc(F)c(Cl)c1)C(=O)C1CC1	none
NS(=O)(=O)c1ccc(CNS(=O)(=O)c2ccc(-c3ccccn3)s2)cc1	none
O=C(NCc1ccco1)c1ccc(Cl)cc1[N+](=O)[O-]	none
COC(=O)/C=C1\SC(=Nc2ccc(Cl)cc2)N(c2ccc(Cl)cc2)C1=O	KOR antag MB 64.9
O=C(NC(=O)N1CCN(c2ccc([N+](=O)[O-])cn2)CC1)c1c(F)cccc1Cl	none
N#C/C(=C\Nc1ccc2c(c1)OCCO2)C(=O)c1ccc(Cl)cc1	S1P1 ag 85
Cc1nccc(-c2cccc(NN=C(C#N)C#N)c2)n1	S1P1 ag 104.4
N/C(=N\OC(=O)c1cccc(C(F)(F)F)n1)c1cccc(C(F)(F)F)c1	S1P1 ag 91
Cc1cc(/C(N)=N/OC(=O)c2cccc(Cl)c2)no1	none
CN1CCN(c2ccc(CNC(=O)c3ccsc3)cc2)CC1	none
O=C(Nc1ccc(OC(F)(F)F)cc1)N1CCCN(CCc2ccccc2)CC1	none
COC(=O)c1sc(SC)c(C#N)c1-c1cccc(C(F)(F)F)c1	none
Cc1ccc(/C=N/Nc2ncnc3sc(-c4ccccc4)cc23)o1	none
CCn1nc(C)cc1-c1nnc(-c2ccccc2Cl)o1	none
CN1c2ccsc2C(=O)/C(=N\Nc2cccc(C(F)(F)F)c2)S1(=O)=O	S1P1 ag 87.2
CN(CCC#N)c1ccc(C=NCCCN=Cc2ccc(N(C)CCC#N)cc2)cc1	S1P1 ag 101
Cc1ccc(Oc2c([N+](=O)[O-])cc(C(F)(F)F)cc2[N+](=O)[O-])cc1	none
Cc1cccc(-c2noc(C(=O)NNC(=O)C(Cl)(Cl)Cl)n2)c1	none
OC(COc1ccc(C23CC4CC(CC(C4)C2)C3)cc1)CN1CCCCC1 (stereo not drawn)	rat GALR2 agon 27
S=C(NCc1ccco1)Nc1ccc(C2=NCCO2)cc1	none
COc1ccc(-c2noc(-c3ccccc3)n2)cc1OC1CCCC1	S1P1 ag 98
CCOC(=O)CNc1ccc(C(F)(F)F)cc1	rat GALR2 agon 61
CCOC(=O)c1ccc(Oc2ccc(Cl)cc2Cl)c([N+](=O)[O-])c1	S1P1 ag 93.5
CC12CCC(=O)C=C1CCC2=O (stereo not drawn)	TLR4 MyD88 blk 53.0
CCOc1ccc(NC(=O)c2cc(C)n(C)n2)cc1	S1P1 ag 126
N/C(CS(=O)(=O)Cc1ccc(F)cc1)=N\OC(=O)c1cccs1	none
COc1ncc(C#N)c(N)n1	none
COc1ccc(/C=C(\C#N)C(N)=S)cc1	S1P1 ag 108.8
Fc1ccc(CSc2nnc(-c3ccncc3)s2)cc1	S1P1 ag 101
COc1ccc(NC(=O)CC(C)=O)cc1	none
CS/C(Nc1ccccc1)=C(/C#N)C(=O)c1cc(-c2ccccc2)c(C(F)(F)F)s1	none
O=[N+]([O-])c1cc(C2SCCS2)ccc1SCc1ccco1	S1P1 ag 99.5
O=[N+]([O-])c1cccnc1SCc1csc2ccc(Cl)cc12	S1P1 ag 105.5
Cc1nn(-c2ccccc2)c2nc3nc(-c4ccc([N+](=O)[O-])cc4)[nH]c(=O)c3cc12	none
CCOC(=O)c1c(C)csc1NC(=O)c1cccs1	rat GALR2 agon 19
Cc1nn(Cc2n[nH]c(=S)n2C)c(C)c1Br	none
O=c1c2cc(-c3ccccc3)sc2nnn1/N=C/c1cccs1	KOR antag MB 71
Cc1ccc(C(=O)N2CCN(c3ncccc3C(F)(F)F)CC2)cc1	none
COC(=O)c1cccc(NC(=O)NC(=O)c2cccs2)c1	rat GALR2 agon 16
CC(C)(C)c1cc(C(=O)/C(C#N)=N/Nc2cccc(Cl)c2)no1	S1P1 ag 108
CCOc1ncnc2c1nnn2Cc1ccccc1Cl	rat GALR2 agon 20.3
COc1ccc(C(=O)Nc2nc(-c3ccc(C)c(Cl)c3)c(C)s2)cc1	rat GALR2 agon 17.5
CC(C)(C)c1cc2nc(C(F)(F)F)cc(NNC(=O)Nc3ccc(OC(F)(F)F)cc3)n2n1	S1P1 ag 82.0
Cc1cc(=O)oc2cc(NC(=O)c3nccnc3C(=O)O)ccc12	none
CCOC(=O)C1CCN(Cc2cccc(NC(=O)c3ccco3)c2)CC1	KOR antag MB 55.6
CC(=O)N1CCC(NC(=O)Oc2ccc(Cl)cc2)CC1	none
N#CC(C#N)=NNc1ccc(F)cc1F	S1P1 ag 105
COCCOc1cc2ncnc(N3CCC(C(=O)O)CC3)c2cc1OCCOC	S1P1 ag 113
N/C(=N\OC(=O)c1ccc(OCC(F)(F)F)nc1)c1cccc(Cl)c1	S1P1 ag 94.7
Cn1nc(C(C)(C)C)cc1C(=O)NCc1ccc2c(c1)CCO2	S1P1 ag 80.2
C/S(=N\S(=O)(=O)c1ccc(Cl)cc1)c1sc(Cl)c2c1C(=O)CC(C)(C)C2 (stereo not drawn)	S1P1 ag 82.6
COc1nc(NNC(=O)NS(=O)(=O)c2ccccc2Cl)nc(OC)n1	none
N#Cc1c(Cl)cccc1Oc1ccc(S(=O)(=O)NNc2c(Cl)cncc2Cl)cc1	S1P1 ag 108
Cc1ccc(C)c(CSc2nc(C3CCCCC3)c(C#N)c(=O)[nH]2)c1	S1P1 ag 97.0
Cc1ccc([N+](=O)[O-])c(NS(=O)(=O)c2cc(Cl)c(Cl)cc2Cl)c1	S1P1 ag 87
CCOC(=O)C1CCN(c2ccccc2CN2CCN(c3ccccc3OCC)CC2)CC1	none
CCOC(=O)c1ccc(N2CC3CCCCN3C2c2cccc(OC)c2O)cc1 (stereo not drawn)	KOR antag MB 59.9
Cc1ccc(NC(=O)Nc2ccc(OCc3ccccc3)cc2)cc1NS(C)(=O)=O	S1P1 ag 88.1
Cc1nc(C(F)(F)F)ccc1C(=O)N1CCSCC1	none
CC(=O)N1CCC(C(=O)O/N=C(\N)c2ccc(Cl)cc2)CC1	KOR antag MB 126
Cc1cc(C(=O)NCc2ccc3c(c2)OCCCO3)nn1C	none
CCOC(=O)c1ccc(OCCOC)c(OCCOC)c1	none
Clc1ccc(-c2nc(CN3CCOCC3)cs2)cc1	S1P1 ag 102.2
N#CC(C#N)=CNCCS(=O)(=O)c1ccc(C(F)(F)F)cn1	none
c1cncc(-c2cc(N3CCOCC3)c3ccccc3n2)c1	none
O=C(c1ccc(OC(F)(F)F)cc1)c1ncc[nH]1	none
CC(=O)Nc1cccc(OCCCNS(=O)(=O)c2ccc(Oc3cccc(Cl)c3C#N)cc2)c1	S1P1 ag 93
O=C(NCc1ccccn1)c1cccnc1SCCS(=O)(=O)c1cccc(C(F)(F)F)c1	S1P1 ag 117
Cc1c2c(=O)n(C)ncc2c(-c2ccccc2)n1-c1ccc([N+](=O)[O-])cc1	none
COc1ccc(CCNC(=O)C2CCCO2)cc1OC (stereo not drawn)	none
Clc1ccc(-n2nnc(/C=C/C=C/N3CCOCC3)n2)cc1	rat GALR2 agon 29.9
CCn1nc(C)cc1-c1nnc(SCc2ccc(C(F)(F)F)cc2)o1	S1P1 ag 96.9
